Screening results: PubChem BioAssay, National Center for Advancing Translational Sciences (NCATS)
BAZ2B block = qHTS Assay for Inhibitors of BAZ2B; Bromodomain adjacent to zinc finger domain protein 2B (Homo sapiens), Q9UIF8; AlphaScreen BAZ2B-H3K14Ac peptide displacement; Potency, µM (top dose mostly 114 µM), for inactives: at the top dose activity change, negative = inhibition, hits mostly inhibitors; 4.4% of 360,000 active; AID 504333, 2011; also: % is scaled to controls: 0 for no effect and ±100 for the full control effect; nearly all actives have a fitted effect of over 60% in size
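AlphaScreen displacement of biotin-H3(5-23)K14Ac peptide (50 nM final) from BAZ2B (50 nM final) in PBS pH 7.4, 0.01% Tween-20; complex preformed 30 min RT, then compounds (top 110 uM) 30 min RT, beads 20 min dark.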
Sfp inh = qHTS Assay for Inhibitors of Bacillus subtilis Sfp phosphopantetheinyl transferase (PPTase); 4'-phosphopantetheinyl transferase ffp (Bacillus subtilis), Q9F4F7; Biochemical Sfp PPTase activity, qHTS; Potency, µM, for inactives: largest response in the series, negative = inhibition, usual class: inhibitors; 3.5% of 310,000 active;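 also: the enzyme is Sfp with the accession as filed and its product quenches rhodamine fluorescence; 0% = enzyme reaction without inhibitor and -100% = no enzyme wells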
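Compounds were incubated with enzyme (final 15 nM) for 15 min at room temperature before substrate addition started the reaction. Fluorescence at 525 nm excitation, 598 nm emission was recorded immediately and after 30 minutes.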
G9a block = qHTS Assay for Inhibitors of Histone Lysine Methyltransferase G9a; Histone-lysine N-methyltransferase EHMT2 (Homo sapiens), Q96KQ7; G9a H3K9 monomethylation, AlphaScreen, 2 h; Potency, µM (doses to about 102 µM), without a hit: at the highest dose activity, negative = inhibition, hits mostly inhibitors; 8.8% of 350,000 active; AID 504332, 2011; also: % is scaled to controls: 0 for no effect and ±100 for the full control effect; nearly all actives have a fitted effect of over 75% in size
Target sequence (Q96KQ7 913-1193 limits assumed): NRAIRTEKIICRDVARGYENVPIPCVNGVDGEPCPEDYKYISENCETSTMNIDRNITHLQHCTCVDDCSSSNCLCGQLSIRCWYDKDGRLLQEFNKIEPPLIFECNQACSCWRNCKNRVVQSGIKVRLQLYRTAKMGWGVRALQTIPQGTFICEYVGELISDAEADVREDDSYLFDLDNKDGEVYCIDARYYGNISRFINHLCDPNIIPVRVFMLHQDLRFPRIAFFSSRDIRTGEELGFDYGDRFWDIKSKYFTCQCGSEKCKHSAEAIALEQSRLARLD
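Enzyme 20 nM + cpd, 15 min RT; add b-H3K9 pep 500 nM / SAM 20 uM; 2 h RT; anti-H3K9me1 Ab 0.5 ug/mL + SA donor / anti-rabbit acceptor beads 20 ug/mL each, 10 min; AlphaScreen read.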
HP1b chromo inh = HTS for Inhibitors of HP1-beta Chromodomain Interactions with Methylated Histone Tails | Chromobox protein homolog 1 (Homo sapiens), P83916 | AlphaScreen HP1-beta / biotin-H3K9me3 peptide binding | Potency, µM (highest dose often 114 µM), for the others: at the highest dose activity change, negative = inhibition, actives largely listed as inhibitors | 0.56% of 390,000 active | AID 540317, 2011; also: nearly all actives have a fitted effect of over 70% in size
Target sequence (P83916 whole entry, looked up): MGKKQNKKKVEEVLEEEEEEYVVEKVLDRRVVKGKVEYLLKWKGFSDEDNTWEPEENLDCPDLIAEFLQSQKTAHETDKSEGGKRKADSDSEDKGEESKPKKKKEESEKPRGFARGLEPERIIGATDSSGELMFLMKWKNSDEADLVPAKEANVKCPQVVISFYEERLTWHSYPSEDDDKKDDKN
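AlphaScreen: HP1-beta (50 nM) preformed 30 min with biotin-H3(1-18)K9me3 peptide (50 nM) in PBS pH 7.4, 0.01% Tween-20. Compound added for 30 min at RT, then streptavidin donor/nickel chelate acceptor beads (10 ug/mL) for 30 min.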
JMJD2A Tudor inh = qHTS Assay for Inhibitors of JMJD2A-Tudor Domain | Lysine-specific demethylase 4A (Homo sapiens), O75164 | AlphaScreen JMJD2A-Tudor / H3K4me3 peptide binding | Potency, µM (titrated, usually from 114 µM), inactives show at the highest dose activity change, negative = inhibition, most hits filed as inhibitors | AID 504339, 2011 | 4.4% of 390,000 active; also: % is scaled to controls: 0 for no effect and ±100 for the full control effect; nearly all actives have a fitted effect of over 50% in size
Numbers without * were called inactive; ? = inconclusive; · = no result given; [ ] = remark or other dose. Hits are enriched below; roughly 12% of the tested compounds scored in any of these assays. Calls follow the shape of the dose curve; as a rule, active = well fitted curve in the direction sought with a large enough effect; inconclusive = small, poorly fitted or top-dose-only effect, or another doubt; inactive = no such curve, though single readings can be large; an effect the other way counts as inactive or inconclusive. Potency is read from the fitted curve at half-maximal effect.

SMILES | BAZ2B block | Sfp inh | G9a block | HP1b chromo inh | JMJD2A Tudor inh
Cc1c(C(=O)NCC(c2ccc(Cl)cc2)N2CCOCC2)oc2ccccc12 (centres undefined) | -18% | · | -7%[59 µM] | 30% | -19%
O=S(=O)(c1ccc2c(c1)OCCO2)N1CCN(CCc2ccccc2)CC1 | · | · | · | -16% | ?
CCOc1ccc(C(=O)CCNC(Cc2cnc[nH]2)C(=O)O)cc1 (centres undefined) | 18µM* | ? | ? | 19% | ?
Cc1cc(C)n(-c2ccnc3cc(Cl)ccc23)n1 | 3% | 6% | 17% | 39% | 6%
Cc1cc2n(n1)C(c1ccccc1)CC(c1ccc(Br)cc1)=N2 (centres undefined) | 24% | -2% | 40µM* | 91% | 23%
COc1cccc(CNC(=O)C23CN(Cc4ccccc4)CC2C(c2ccc([N+](=O)[O-])cc2)=NO3)c1 (centres undefined) | -37% | 7% | 71µM* | 14% | ?
O=C(CNC(=O)C1CCCCC1)Nc1cc(Cl)ccc1Cl | 2% | 18% | 1%[59 µM] | 24% | -12%
COCCOC(=O)c1c(C)nc(SCC(=O)Nc2ccc(OC)cc2)c(C#N)c1-c1ccco1 | 5% | -7% | 45µM* | 34% | -10%[11.4 µM]
O=[N+]([O-])c1ccc(N=Nc2ccc(O)c3ccccc23)cc1 | · | · | · | 7.9µM* | 3.2µM*
Cc1cc(=O)n2c3c(sc2n1)C(=O)N(Cc1ccccc1)C3=O | -2% | 13µM* | 6.3µM* | · | ·
O=C(CSc1c2c(nc3ccc(Cl)cc13)CCCC2)N1CCN(c2cccc(Cl)c2)CC1 | · | · | ? | 13% | -26%
CCOc1ccccc1NC(=O)c1nc(S(=O)(=O)Cc2ccccc2)ncc1Cl | -30% | -9% | 40µM* | 4%[57 µM] | -29%
COc1ccccc1N1CCN(S(=O)(=O)c2ccc3c(c2)NC(=O)C(C)C(=O)N3)CC1 (centres undefined) | 0% | 7% | 20% | 33% | -15%
COc1ccc(/C=N/NS(=O)(=O)c2ccc(C)cc2)cc1OC(=O)c1ccc(C)cc1 | -2% | 23% | ? | -6% | -28%
CN1CCN(C2=C(Cl)C(=O)N(c3cccc(Cl)c3)C2=O)CC1 | -11% | -23% | ? | -7% | 18µM*
O=C1C(=O)N(c2ccccn2)C(c2cccc(F)c2)/C1=C(/O)c1ccccc1 (centres undefined) | -4% | 26% | 13% | 71% | 5%
O=S1(=O)c2ccccc2N(Cc2ccc(Cl)cc2)c2ccccc21 | -16% | · | -22%[59 µM] | 50% | -28%
CN(C)S(=O)(=O)c1ccc2c(c1)c(=O)c(C(=O)N1CCN(c3cccc(Cl)c3)CC1)cn2C | · | · | -2%[59 µM] | 29% | -17%
CCCc1ccc2oc(C(=O)N(Cc3ccncc3)CC3CCCO3)c(C)c2c1 (centres undefined) | -29% | -10% | -10% | 26% | -20%
O=C(CN1C(=O)c2ccccc2S1(=O)=O)Nc1ccc(S(=O)(=O)Nc2ncccn2)cc1 | -6% | · | 2%[59 µM] | 5% | -14%
CC(=O)Nc1ccc2nc(SCc3ccccc3)sc2c1 | -18% | · | 2%[59 µM] | 32% | -16%
CC(=O)N1CCN(C(=S)c2cccc([N+](=O)[O-])c2)CC1 | 1% | -15% | ? | -3% | -4%
N#C/C=C1/NC(=O)c2ccccc2S1 | ? | 7% | 45µM* | 16% | -24%
N#C/C(=C\c1cccc(Cl)c1)C(=O)c1ccccc1 | -6% | ? | 40µM* | 12% | -19%
CCN1CCN(C(=O)c2ccc(Sc3ccccc3Cl)c([N+](=O)[O-])c2)CC1 | -33% | -11% | 32µM* | -1% | ?
SMILES | BAZ2B block | Sfp inh | G9a block | HP1b chromo inh | JMJD2A Tudor inh
CC(C)Sc1nnc(Nc2ccccc2)s1 | 5% | -4% | 50µM* | 35% | 0%
Cc1ccc(NC(=O)N2CCCC2)cc1Cl | -16% | -5% | 7% | 46% | 3%
CC(C)N(Cc1ccccc1)C(=O)COC(=O)C1CCN(c2ccc(C(F)(F)F)cn2)CC1 | 6% | · | 35µM* | ? | 11%
CCOc1cc(CNc2ccc(N3CCN(C(C)=O)CC3)cc2)cc(Br)c1OC | 32µM* | ? | 28µM* | ? | 35µM*
O=C(COc1c(Br)cc(Br)c2cccnc12)Nc1ccccc1F | 50µM* | -13% | 45µM* | 18% | -22%
CCCOC(=O)c1c(NC(=O)C(C)Sc2nc(-c3ccccc3)cc(C(F)(F)F)n2)sc(C(=O)N(C)C)c1C (centres undefined) | -1% | · | 11µM* | 10% | -14%
COc1ccccc1CN1CCN(Cc2ccc3ccccc3c2)CC1 | 22µM* | ? | 7.9µM* | ? | 8.9µM*
Cc1cc(C)c2oc(-c3cccc(NC(=O)c4cc5ccccc5o4)c3)nc2c1 | 2% | · | 1%[59 µM] | 21% | -12%
CCc1nnc(NC(=O)CSCc2cc(=O)n3nc(C)sc3n2)s1 | -12% | 8% | 48% | 24% | 18µM*
COc1cc(OC)c(C(=O)Nc2ccc(S(=O)(=O)N3CCCCC3)cc2)cc1OC | 7% | · | 1%[0.501 µM] | 13% | -14%
CCCOCC1CC(CCc2nc(=S)[nH][nH]2)C(=O)O1 (centres undefined) | -2% | 56µM* | 1.8µM* | ? | 5µM*
Oc1c(N=NC(=S)Nc2ccccc2F)c2ccccc2n1Cc1ccccc1Cl | ? | 5% | 18µM* | ? | 4µM*
COc1cccc(C2/C(=C(/O)c3ccc4c(c3)CC(C)O4)C(=O)C(=O)N2CCCn2ccnc2)c1 (centres undefined) | -27%[57.1 µM] | 8% | 50µM* | 1% | -17%
O=C(Nc1ncccc1O)c1ccc(Cl)c(S(=O)(=O)N2CCCCC2)c1 | -10% | · | 9%[0.501 µM] | 16% | -22%
O=C1C2CC=C(Cl)CC2C(=O)N1CC1Cc2ccccc2CO1 (centres undefined) | -35% | -17% | 50µM* | 30% | -10%
CSc1ccccc1OCc1cc(C(=O)N2CCN(c3ccccc3)CC2C)no1 (centres undefined) | -20% | -1% | 15% | 20% | -17%
CCN1C(=O)c2ccccc2S(=O)c2ccc(C(=O)NCc3ccc(Cl)cc3)cc21 (centres undefined) | -8% | · | -8%[59 µM] | 33% | -18%
Cc1ccccc1CSc1nnc(-c2ccco2)n1Cc1ccco1 | 50µM* | -11% | 23%[0.501 µM] | -9% | ?
COC(=O)C[C@H]1c2ccccc2C2=C(C[C@@H](C)[C@H]3C(=O)NC(=O)[C@@H]23)N1C(=O)OC | · | -7% | · | · | ·
NCCC[C@@H](CC(=O)N[C@@H]1CCCC[C@H]1C(=O)N[C@H](CC(=O)N[C@@H](CCC(=O)O)CC(=O)O)Cc1ccccc1)NC(=O)C[C@H](CO)NC(=O)[C@@H]1CCCC[C@H]1N | · | 6% | · | · | ·
O=C(COc1ccccc1)Nc1nc(-c2ccncc2)cs1 | -13% | 50µM* | 8.9µM* | -19% | -6%
